# Tb PGK inh = blocks T. brucei phosphoglycerate kinase | P07378 | PGK/GAPDH coupled, Kinase-Glo luminescence, 60 min | Potency, µM (top dose mostly 57.5 µM), for the others: at the top dose activity change, negative = inhibition, most hits filed as inhibitors | 380,000 tested, 0.043% active | AID 602233; further: potency means the concentration at half of the fitted maximal effect; nearly all actives have a fitted effect of over 60% in size
# Target sequence (P07378 whole entry, looked up): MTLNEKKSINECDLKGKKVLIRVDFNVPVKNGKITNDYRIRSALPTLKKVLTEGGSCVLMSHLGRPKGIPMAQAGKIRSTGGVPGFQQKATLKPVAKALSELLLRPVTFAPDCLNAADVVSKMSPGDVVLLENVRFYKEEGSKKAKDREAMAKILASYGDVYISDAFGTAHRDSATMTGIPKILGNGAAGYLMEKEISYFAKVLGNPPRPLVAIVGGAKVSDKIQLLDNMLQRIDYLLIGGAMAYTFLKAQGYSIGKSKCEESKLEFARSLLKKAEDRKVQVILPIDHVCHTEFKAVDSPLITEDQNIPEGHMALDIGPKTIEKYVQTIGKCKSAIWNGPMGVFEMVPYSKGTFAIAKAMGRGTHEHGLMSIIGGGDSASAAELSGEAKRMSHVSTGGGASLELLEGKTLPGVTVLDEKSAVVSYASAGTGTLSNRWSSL
#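 Luminescent ATP detection (Kinase-Glo Plus) follows a 60-minute room-temperature incubation, with wells lacking PGK as controls. Buffer: 100 mM TEA (pH 7.6), 5 mM MgCl2, 0.01% Tween-20. Coupling enzyme GAPDH (100 nM final) supplies unstable 1,3-BPG in-well.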
# FEN1 inh = blocks human flap endonuclease 1; P39748; 390,000 tested, 0.35% active; Potency, µM (highest dose often 114 µM), for inactives: at the highest dose activity change, negative = inhibition, actives largely listed as inhibitors; Recombinant FEN1 flap cleavage, fluorescence, 15 min; further: potency means the concentration at half of the fitted maximal effect; nearly all actives have a fitted effect of over 65% in size
# Target sequence (P39748 whole entry, looked up): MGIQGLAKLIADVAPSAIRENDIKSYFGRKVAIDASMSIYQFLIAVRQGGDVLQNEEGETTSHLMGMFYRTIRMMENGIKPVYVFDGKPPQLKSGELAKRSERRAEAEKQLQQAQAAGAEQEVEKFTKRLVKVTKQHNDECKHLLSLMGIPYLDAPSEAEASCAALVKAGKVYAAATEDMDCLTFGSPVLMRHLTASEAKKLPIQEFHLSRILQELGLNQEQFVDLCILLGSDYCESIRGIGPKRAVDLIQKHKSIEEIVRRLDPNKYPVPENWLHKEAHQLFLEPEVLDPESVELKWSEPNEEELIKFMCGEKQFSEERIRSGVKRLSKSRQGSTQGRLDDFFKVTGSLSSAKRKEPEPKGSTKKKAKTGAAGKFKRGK
#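 Recombinant FEN1 (10 nM) was preincubated with pin-transferred compounds for 15 min at room temperature, then flap DNA substrate (50 nM final) was added. Plates were read at 0 and 15 min, and normalized concentration–response data were fitted to a four-parameter Hill equation.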
# TDP1 inh = inhibitors of human tyrosyl-DNA phosphodiesterase TDP1 | Q9NUW8 | recombinant TDP1, AlphaScreen DNA substrate cleavage | 350,000 tested, 0.28% active | AID 485290 | Potency, µM (doses to about 130 µM), inactives show at the highest dose activity change, negative = inhibition, hits mostly inhibitors; further: potency means the concentration at half of the fitted maximal effect; nearly all actives have a fitted effect of over 40% in size
#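 Recombinant E. coli-expressed Tdp1 (1 nM) preincubated with compound 15 min at RT, then 5'-biotin/3'-phosphotyrosine-FITC DNA substrate (15 nM) added for 5 min. AlphaScreen beads (10 ug/ml) added, 10 min RT; tyrosine-FITC cleavage read as signal loss.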
# Tb PFK block = blocks T. brucei phosphofructokinase; AID 485367; Potency, µM (series often up to 57.5 µM), inactives show at the highest dose activity, negative = inhibition, usual class: inhibitors; O15648; 330,000 tested, 0.17% active; T. brucei PFK, ADP-Glo luminescence;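 further: potency means the concentration at half of the fitted maximal effect; 0% = uninhibited 1x PFK enzyme wells and -100% = no-enzyme wells; nearly all actives have a fitted effect of over 60% in size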
#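 Compounds were pin-transferred as a titration series up to 57 uM into substrate buffer (0.5 mM F6P, 0.1 mM ATP, pH 8.0), then 1.25 nM PFK was added and reactions ran 45 min before ADP-Glo detection.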
# WRN helicase inh = WRN helicase (human) inhibition; Q14191; WRN helicase unwinding, fluorescent forked duplex, kinetic; Potency, µM (doses to about 114 µM), without a hit: top-dose activity change, negative = inhibition, actives largely listed as inhibitors; 360,000 tested, 0.46% active; further: potency means the concentration at half of the fitted maximal effect; nearly all actives have a fitted effect of over 55% in size
#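 WRN at 20 nM final was preincubated with compound for 15 min at room temperature; reaction started with 100 nM forked duplex oligonucleotide carrying fluorophore and quencher plus 2 mM ATP (final). Unwinding followed kinetically by red fluorescence (ex 525/em 598 nm).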
# PI5P4Ka inh = PI5P4K alpha (human) kinase inhibition; P48426; PI5P4Kalpha enzyme, ADP-Glo luminescence, 60 min; stronger effect = lower value; max response, %; 330,000 tested, 1.2% active; AID 652105; active means max response of -50% or lower; inconclusive means between -30% and -50%; inactive means -30% or higher; further: value at the top dose of about 77 µM
#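 Luminescence from ADP-Glo served as readout of PI5P4Kalpha activity in a qHTS format. Reaction: enzyme, substrate, compound, ATP at 5 microM final, 60 min at RT.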
# * = called active by the depositor; i = inactive; ? = inconclusive; nt = not tested or not shown; [ ] = dose if it differs, or a comment. The list is not random: actives were taken first. Their share in the collection is about 1.5%. Unless noted, the call rests on the fitted dose curve; in most records, active means well fitted curve in the direction sought with a large enough effect; inconclusive means small, poorly fitted or top-dose-only effect, or another doubt; inactive means no such curve, though single readings can be large; an effect the other way counts as inactive or inconclusive. Unless noted, on the % scale 0 is the no-effect control and ±100 the full control effect.
SMILES,Tb PGK inh,FEN1 inh,TDP1 inh,Tb PFK block,WRN helicase inh,PI5P4Ka inh
O=C(Nc1cccc(N=Cc2cc(Br)cc(Br)c2O)c1)c1ccco1,-11.9%,-13.4%,5.4%,-2.1%,?,-58.7*
NC(=O)C(=O)N/N=C/c1c2ccccc2cc2ccccc12,1.5%,25.1µM*,-8.8%,1.3%,-6.4%[11.6 µM],4.6
Cn1cccc1/C=C1\SC(=S)N(NC(=O)c2ccccc2O)C1=O,-1.3%,3.2%,nt,0.0%,?,-13.4
Oc1c(N=Nc2nn[nH]n2)ccc2ccccc12,nt,nt,nt,nt,-32.1%[57.1 µM],-81.6*
CC1=C(C(=O)OCc2ccccc2)C(c2ccc([N+](=O)[O-])cc2)NC(=O)N1CCCC(=O)O (centres undefined),-7.8%,-3.7%,nt,0.3%,0.6%,-68.2*
CCCOC(=O)c1cc(-c2ccc(/C=C3/C(=O)N(C)C(=O)C(C#N)=C3C)o2)ccc1Cl,-6.7%,0.1%,nt,nt,-7.4%[11.6 µM],-58.3*
O=C(OCC(=O)N1CCN(C(=O)c2ccco2)CC1)c1cc(-c2ccco2)nc2ccccc12,?,?,nt,4.7%,50.1µM*,nt
Cc1cc(Nc2cc(C(=O)O)ccc2C)n2ncnc2n1,-9.1%,-6.0%,-2.9%,-1.8%,-1.3%,4.1
CC(=O)c1cccc(-c2cnc3c(NC=O)cc(-c4ccc(F)cc4)cn23)c1,nt,nt,nt,nt,?,-21.2
O=c1c2ccccc2sn1-c1ccc(Cl)cc1,-15.6%,nt,nt,nt,-3.1%,-99.5*
CC1=NN(c2ccc(Cl)c(C(=O)O)c2)C(=O)/C1=C\c1ccc(-c2ccc(C(=O)O)cc2)o1,-21.0%,?,79.4µM*,-14.8%,?,-17.2
COc1cc2nc(N3CCCN(C)CC3)nc(NC3CCN(Cc4ccccc4)CC3)c2cc1OC,nt,17.8µM*,nt,nt,nt,nt
C1=CC2c3ccccc3NC(c3ccncc3)C2C1 (centres undefined),3.8%,-10.3%,6.1%,-13.0%,-28.2%,-57.4*
CCOc1c(OC(C)=O)ccc(/C=C2\N=C(SCC)SC2=O)c1[N+](=O)[O-],7.3%,-9.4%,1.9%,3.0%,-4.5%,?
O=C(O)c1ccccc1N/N=C\c1ccnc2ccccc12,-3.5%,-7.5%,2.0%,-5.3%,-33.2%,-68.2*
CCCCC(CC)CO (centres undefined),i,5.1%,0.5%,4.1%,0.0%,1.0
O=C(OCC(=O)N1CCN(C(=O)c2ccco2)CC1)c1ccccc1NCCO,i,0.6%,44.7µM*,-23.6%,2.0%[11.6 µM],-14.3
Nc1ncnc2c1nc(N1CCCCC1)n2[C@@H]1O[C@@H]2COP(=O)(O)O[C@H]2[C@H]1O,nt,nt,6.9%,nt,nt,nt
CCN1C(=O)[C@@H]2[C@@H]3CN(S(=O)(=O)c4ccc(C)cc4)[C@@H](c4ccccc4)[C@@H]3C(=O)C[C@@H]2C1=O,nt,nt,nt,nt,-4.9%,-0.4
O=c1nc(/C=C/c2cccn2-c2ccc([N+](=O)[O-])cc2)cc(C(F)(F)F)[nH]1,-1.7%,-19.4%,7.4%,22.5%,?,-69.2*
O=C(Nc1ccc(Cl)cc1Cl)[C@@H]1CC=C[C@@H]2CCN(Cc3ccccc3)C(=O)[C@@H]21,nt,0.3%,nt,nt,nt,nt
CN(C)CCNc1ncnc2oc(-c3ccccc3)c(-c3ccccc3)c12,-19.5%,?,nt,0.4%,12.0%,-10.0
CC1=Nc2ccccc2/C1=C/c1c(N)n2c(S(=O)(=O)C(C)C)nsc2nc1=O,-2.1%,-6.5%,6.1%,11.3%,?,-76.0*
O=C(Nc1ccc(-c2n[nH]c(=S)o2)cc1)c1ccccc1,nt,-6.6%,nt,0.0%,-8.4%,-62.8*
CCCn1c(N)c(N(CCOC)C(=O)c2cc(Cl)nc3ccccc23)c(=O)[nH]c1=O,i,-2.2%,-0.2%,6.3%,0.4%,-5.0
SMILES,Tb PGK inh,FEN1 inh,TDP1 inh,Tb PFK block,WRN helicase inh,PI5P4Ka inh
Cc1ccc(N2NC(=O)/C(=C/c3ccc(-c4ccc(Cl)c(C(=O)O)c4)o3)C2=O)cc1C,-7.8%,-1.1%,nt,-6.8%,-18.9%[11.6 µM],-17.1
CC(=O)[C@]1(O)Cc2c(O)c3c(c(O)c2[C@@H](O[C@H]2C[C@H](N)[C@H](O)[C@H](C)O2)C1)C(=O)c1ccccc1C3=O,i,nt,10.2%[56.1 µM],nt,31.6µM*,7.9
O=[N+]([O-])c1ccc(O)c(/C=N/Nc2ncnc3c2cnn3-c2ccccc2)c1,-1.2%,-14.0%,nt,0.2%,-6.4%,-74.6*
CC(C)CCCC(C)C1CC(=O)C2=C3CCC4CC(O)CCC4(C)C3CCC21C (centres undefined),nt,nt,9.6%,nt,nt,nt
CC(C)c1ccc(NC(=O)C[n+]2ccn(C3=C([O-])c4ccccc4C3=O)c2)cc1,-3.7%,-20.2%,50.1µM*,-4.3%,-28.2%,-8.3
Cc1ccc(S(=O)(=O)NC(N)=NCCC[C@@H](N)C(=O)Nc2cc(C(F)(F)F)ccc2Cl)cc1,nt,nt,-1.1%,nt,nt,nt
CN(C)c1cccc(-c2nnc(SCC(=O)NCc3ccco3)n2C)c1,nt,-19.1%,nt,nt,nt,nt
CC1=C(C(=O)OCc2ccccc2)C(c2ccc3c(c2)OCO3)NC(=O)N1CCCC(=O)O (centres undefined),-7.6%,-10.4%,nt,nt,10.4%,-78.3*
CN1CCN(S(=O)(=O)c2ccccc2)CC1,4.5%,10.5%,0.5%,2.3%,7.8%,-4.4
COc1cccc(C2c3c(ncn(-c4cccnc4)c3=N)Oc3ccc4ccccc4c32)c1 (centres undefined),nt,nt,1.8%,nt,nt,nt
CC(C)c1cc2c(c(O)c1O)[C@@]13CCCC(C)(C)C1CC2OC3=O (some centres undefined),-1.2%,?,nt,16.1%,-2.4%,-74.6*
O=C(CCl)N1N=C(c2cccs2)CC1c1ccco1 (centres undefined),i,-0.2%,0.0%,-3.2%,-1.7%,-6.5
Cc1ccc(CNC(=O)[C@H](C)[C@H]2C[C@]2(C)[C@H](NC(=O)OCc2ccccc2)c2ccccc2)o1,9.5%,-2.6%,3.9%,-8.1%,-11.4%,-52.0*
O=c1cc(-c2ccccc2Cl)oc2c(NS(=O)(=O)c3cc(Cl)cc(Cl)c3O)ccc(O)c12,?,-35.6%,19.4%,0.2%,?,-89.0*
COc1ccc(OC)c(NC(=O)C(=O)/C=C(\O)c2cc(OC)ccc2OC)c1,i,39.8µM*,5.2%,1.9%,-12.2%[57.1 µM],-3.5
O=C1/C(=C\c2ccccn2)SC(=S)N1c1ccc(S(=O)(=O)Nc2nccs2)cc1,-14.7%,?,nt,-4.6%,?,-70.6*
Cc1ccnc2ccc(N)cc12,nt,-6.8%,nt,nt,nt,nt
S=C(Nc1ccccn1)c1ccccn1,-6.0%,-0.1%,8.4%,?,?,-94.9*
N#Cc1cc2c([nH]c1=S)CCCC2,1.1%,1.4%,5.3%,?,-32.6%,-72.6*
O=C(CNC(=O)c1cccc(Br)c1)N/N=C/c1cc(Br)cc(Br)c1O,1.0%,-16.8%,7.7%,-0.5%,-5.9%,?
CCOc1ccccc1CNC(=O)CCn1c(=O)c2cccn2c2ccc(F)cc21,-2.3%,13.0%,1.3%,nt,nt,nt
COc1ccc(OCc2cc(C(=O)O)c(C)o2)cc1,nt,nt,14.1µM*,-8.9%,nt,nt
COc1ccc(COC(=O)N/N=C2/C[C@@H](O)[C@@H](O)[C@@H]3[C@@H]4C(=O)N(c5cccc(Oc6ccccc6)c5)C(=O)[C@H]4CC[C@H]23)cc1,nt,nt,11.1%[21 µM],nt,nt,nt
O=S(=O)(c1cccc(C(F)(F)F)c1)n1c(/C=C/c2ccccc2)nc2ccccc21,i,-23.5%,-5.2%,nt,nt,nt
